Reference: PubChem BioAssay AID1946 (Johns Hopkins Ion Channel Center, 2009)
About 180 (7.5%) of roughly 2,400 compounds were called active. The full list was thinned out, with actives kept by preference. Values without a mark were called inactive.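 The calls were made as follows: active = readout below zero, meaning a drop past 3 SD under the dofetilide-free negative control mean; inactive = the rest.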

biological target: Potassium voltage-gated channel subfamily KQT member 2 (Rattus norvegicus) (UniProt O88943); assay: KCNQ2 blockade in CHO cells – cell-based, FluxOR thallium flux, counter-screen for hERG block protector project, confirmation (AID 1946); conditions: FluxOR thallium flux fluorescence, at 10 µM, stronger effect = lower value, zero marks the 3-SD hit cutoff
Sequence (O88943 whole entry, looked up): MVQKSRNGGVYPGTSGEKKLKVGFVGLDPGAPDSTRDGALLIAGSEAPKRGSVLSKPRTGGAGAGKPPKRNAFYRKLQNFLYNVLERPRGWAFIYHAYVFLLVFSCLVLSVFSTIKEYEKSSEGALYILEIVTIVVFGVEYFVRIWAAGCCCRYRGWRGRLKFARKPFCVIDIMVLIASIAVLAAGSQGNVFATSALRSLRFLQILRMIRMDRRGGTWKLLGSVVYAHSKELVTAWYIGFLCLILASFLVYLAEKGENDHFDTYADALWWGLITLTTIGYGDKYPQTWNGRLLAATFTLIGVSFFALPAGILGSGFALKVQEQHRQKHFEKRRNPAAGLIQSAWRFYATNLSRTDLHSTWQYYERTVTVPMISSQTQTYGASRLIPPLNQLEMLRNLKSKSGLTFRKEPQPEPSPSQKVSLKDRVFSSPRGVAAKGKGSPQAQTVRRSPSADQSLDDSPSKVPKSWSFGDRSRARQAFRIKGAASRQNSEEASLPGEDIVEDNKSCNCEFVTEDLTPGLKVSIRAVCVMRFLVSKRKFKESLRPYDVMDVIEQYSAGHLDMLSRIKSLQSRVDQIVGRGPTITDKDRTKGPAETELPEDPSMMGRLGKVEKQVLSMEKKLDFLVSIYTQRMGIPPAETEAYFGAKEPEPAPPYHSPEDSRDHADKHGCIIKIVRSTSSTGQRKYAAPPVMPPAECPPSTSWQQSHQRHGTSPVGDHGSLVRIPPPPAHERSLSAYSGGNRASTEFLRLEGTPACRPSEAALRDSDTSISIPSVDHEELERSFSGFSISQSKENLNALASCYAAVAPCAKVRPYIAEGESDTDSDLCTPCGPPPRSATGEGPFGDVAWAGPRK

Point of comparison: `CCOC(=O)NC(=S)Nc1ccc(C(C)(C)C)cc1Br`, activity change vs negative control 16.6%. Against it:
- O=C(NC(=S)N1CCN(c2nc(-c3ccccc3)cs2)CC1)c1cncc(Br)c1 — higher, 76.4%
- Cc1ccccc1OC(=O)n1c(=S)oc2cc(Cl)ccc21 — higher, 33.4%
- Cc1ccc2nsnc2c1S(=O)(=O)Nc1cccc2nsnc12 — higher, 27.1%
- Cc1cc(C)nc(NS(=O)(=O)c2ccc(NC(=O)Cc3ccccc3)cc2)n1 — lower, 12.6%
- O=C(COc1ccccc1)Nc1ccc(S(=O)(=O)Nc2ccccn2)cc1 — lower, 0.2%
- Cc1ccc(-c2n[nH]c(=S)nc2-c2ccc(C)cc2)cc1 — lower, 15.9%
- O=C(NC(=S)Nc1nc2ccccc2s1)c1cccs1 — higher, 38.4%
- S=C(Nc1ccc(Cl)cc1)c1nc2ccccc2s1 — higher, 22%
- Cc1nc2ccccc2n1-c1ccccc1 — higher, 19.5%
- Oc1c(Cl)cc(Cl)cc1/C=N/c1ncn[nH]1 — higher, 53.4%
- O=C(NC(=S)N1CCCCCC1)c1ccc(Cl)cc1Cl — higher, 30.8%
- COc1ccc(NC(=O)C(=O)NNC(=O)COc2ccc(Cl)cc2)c(OC)c1 — higher, 38.6%
- COCCCNC(=O)CCc1nnc(Cc2ccc(-c3ccccc3)cc2)o1 — higher, 26.3%
- CN(Cc1ccsc1)C(=O)CCc1nnc(Cc2c[nH]c3ccccc23)o1 — lower, 10.6%
- CN(C)c1ccc(NC(=O)CCCc2ccccc2)cc1 — higher, 29.6%
- O=C(CS(=O)(=O)Cc1ccccc1)Nc1ccc(Cl)cn1 — lower, 7.9%
- S=c1nc(C2CCCCC2)n(-c2ccccc2)[nH]1 — higher, 72.6%
- O=C(Nc1ccc(N2CCOCC2)cc1)c1ccc(S(=O)(=O)N2CCCCC2)cc1 — lower, 10.5%
- N#C/C(=N/Nc1ccc([N+](=O)[O-])cc1)C(=N)N1CCCCC1 — higher, 17%
- COc1ccc(OCC(=O)NNC(=O)C(=O)Nc2cc(OC)ccc2OC)cc1 — higher, 38.9%
- CCOC(=O)c1sc2nc(C)[nH]c(=S)c2c1C — higher, 32.7%
- CC(NC(=O)c1ccc(F)cc1)c1ccc2c(c1)CCCC2 (centres undefined) — higher, 55.5%
- CCCn1c(SCC(=O)N2CCN(C(C)=O)CC2)nc2sc3c(c2c1=O)CCC3 — higher, 51.5%
- CCn1c(SCC(N)=O)nc2sc3c(c2c1=O)CCCC3 — higher, 60.6%
- CCN(CC)C(=S)NC(=O)c1ccc(OC)c(Br)c1 — higher, 16.8%
- O=C1CC(O)(C(F)(F)F)Oc2c1ccc1ccccc21 (centres undefined) — higher, 49.7%
- S=c1nc(C2CCCCC2)[nH]c2ccccc12 — higher, 25.5%
- CC(C)(C)C1(O)CC(C(F)(F)F)=NN1C(=O)Cc1ccc([N+](=O)[O-])cc1 (centres undefined) — lower, 10.6%
- O=C(C1CC1)N1N=C(c2ccccc2)CC1(O)C(F)(F)C(F)(F)F (centres undefined) — lower, 7.3%
- CN(C(=S)NC(=O)c1ccc(Cl)cc1)C1CCCCC1 — higher, 26.3%
- CNC(=O)CSc1nnc(-c2ccco2)n1-c1ccccc1 — lower, 7%
- Cc1ccc(-n2ncc3c(SCC(=O)NNC(=O)c4ccco4)ncnc32)cc1 — higher, 35.7%
- C/C(=N/NC(=O)c1cc2ccccc2cc1O)c1ccco1 — higher, 87.3%
- O=C(COc1ccc2ccccc2c1)NNC(=O)C(=O)Nc1ccccc1 — higher, 61.8%
- CCCn1c(=S)[nH]c2sc3c(c2c1=O)CCCC3 — higher, 95%
- CCOC(=O)Cc1csc(NC(=S)NC(=O)c2ccccc2Br)n1 — higher, 38.6%
- NC(=O)C1CCN(C(=O)c2cc3c(s2)CCCC3)CC1 — higher, 41.4%
- Cc1csc(NC(=O)c2cc3c(s2)CCCC3)n1 — higher, 49.2%
- Cc1nc(NCc2cccnc2)c2c3c(sc2n1)CC(C)CC3 (centres undefined) — higher, 49.7%
- N/C(=N\OS(=O)(=O)c1cccc([N+](=O)[O-])c1)c1ccncc1 — higher, 29.1%
- Cc1cc(SCC(=O)c2cccc([N+](=O)[O-])c2)nc(=O)[nH]1 — lower, 7.5%
- Cc1ccc2oc3c(c(=O)c2c1)C(c1cccs1)N(CCCN(C)C)C3=O (centres undefined) — higher, 21.6%
- CCOC(=O)c1sc2nc(C)nc(SCC(=O)N(C)C3CCS(=O)(=O)C3)c2c1C (centres undefined) — higher, 20.9%
- CN(C(=O)CSc1ncnc2sc(-c3ccccc3)cc12)C1CCS(=O)(=O)C1 (centres undefined) — higher, 94.7%
- COc1ccccc1C(=O)NNC(=O)C(=O)Nc1ccc(C)c(Cl)c1 — higher, 148%
- Cc1nn(Cc2ccccc2)c2c1C(c1cccnc1)C(C#N)=C(N)O2 (centres undefined) — lower, 12.9%
- COC(=O)c1ccc(C2C(C#N)=C(N)Oc3cc(O)ccc32)cc1 (centres undefined) — lower, 12.7%
- Cc1nn(CC(=O)Nc2ccc(C(=O)N3CCCC3)cc2)c(=O)c2ccccc12 — higher, 32.9%
- O=C(Nc1cccc(N=Cc2cc(Cl)cc(Br)c2O)c1)c1ccco1 — higher, 53.8%
- COc1cccc(C(=O)NNC(=O)C(=O)Nc2cccc3ccccc23)c1 — higher, 91%
- CCOC(=O)C(=CNc1ccc(OC)cc1[N+](=O)[O-])C(=O)OCC — lower, 13.9%
- COC(=O)Oc1ccc(/C=C/C(=O)OC(C)C)cc1OC(=O)OC — higher, 24.5%
- CCN(CC)c1ccc(NC(=S)NC(=O)c2ccco2)cc1 — higher, 67.2%
- Cc1ccc(C(=O)Sc2cccccc2=O)cc1 — higher, 102%
- CCOC(=O)c1sc2ncnc(NCC(c3cccs3)N(C)C)c2c1C (centres undefined) — higher, 61%
- S=c1[nH]c(-c2ccccc2)cs1 — higher, 85.5%
- CCOC(=O)Cn1cc(C=O)c2ccccc21 — lower, 8.6%
- COC(=O)CCn1[nH]c(=O)c2ccccc2c1=O — lower, 15.6%
- O=C(NC(=S)Nc1ncc(Br)cc1Br)c1ccccc1 — higher, 28.8%
- Cc1ccc(S(=O)(=O)NC(=S)NC2CCCCC2)cc1 — higher, 19.8%
- CN(C)S(=O)(=O)c1cccc(C(=O)Nc2cccnc2)c1 — lower, 8%
- O=C(Nc1ccc(Oc2cccnc2)cc1)c1cccc([N+](=O)[O-])c1 — lower, 13.8%
- O=C(NCC1CCCO1)c1ccc2c(=O)n(Cc3ccco3)c(SCC(=O)N3CCCC3)nc2c1 (centres undefined) — higher, 32.7%
- Cc1cccc(/C=N/n2c(COc3ccccc3)n[nH]c2=S)c1 — lower, 14.1%
- S=c1[nH]nc(-c2ccco2)n1/N=C/C(Cl)=C/c1ccccc1 — lower, 10.3%
- Cc1ccc(C(=O)CC(=O)c2cccc(F)c2)c(O)c1 — lower, 7.2%
- CC(C)c1nc2sc3c(=S)nc[nH]c3c2c2c1CCC2 — higher, 45.5%
- Cc1cc2ccccn2c1C(=S)NC(=O)c1ccccc1 — higher, 68.1%
- C=CCn1c(O)c(N=NC(=S)Nc2ccc(OC)c(Cl)c2)c2ccccc21 — higher, 18.3%
- CCOC(=O)CSc1nnc(NC(=O)c2ccc3c(c2)OCO3)s1 — lower, 5.6%
- COc1ccccc1Nc1nnc(SCC(=O)Nc2nc(-c3ccc(F)cc3)cs2)s1 — lower, 9.1%
- CCOC(=O)C(=CNc1cc(C)ccn1)C(=O)OCC — higher, 18.2%
- S=c1nc(C2CC2)[nH]c2ccccc12 — higher, 58.2%
- Cc1ccc(-c2nc3ccccc3c(=O)n2O)cc1 — higher, 29.3%
- COc1ccc(-n2nc(C(=O)NCC(=O)NCc3ccc(F)cc3)c3ccccc3c2=O)cc1OC — lower, 12.7%
- Cc1ccccc1Cn1nc(C)c(NC(=O)c2ccccc2)c1C — higher, 73%
- COc1ccccc1C(=O)NNC(=O)C(=O)Nc1ccc(C)cc1 — higher, 162%
- O=C(O)c1cc(NN=C2c3ccccc3-c3ccccc32)ccc1Cl — higher, 63.8%
- COC(=O)c1ccc(C(=O)NC(=S)Nc2nc3c(s2)CCCC3)cc1 — higher, 37.8%

With `O=C(CCCc1c[nH]c2ccccc12)Nc1ccc(S(=O)(=O)Nc2ncccn2)cc1` the activity change vs negative control was -0.6% (active).
`CN(CC(=O)Nc1nc2ccccc2s1)S(=O)(=O)c1ccc(Cl)cc1` was tested, and the activity change vs negative control was -3.4% (active).
`CC(C)CCNC(=O)CCc1nnc(Cc2c[nH]c3ccccc23)o1` was tested, and the activity change vs negative control was -0.6% (active).
In the case of `CC(C)C(=O)Nc1ccc(NC(=O)CCc2ccccc2)cn1`, the activity change vs negative control is reported as -1.8% (active).
For `O=[N+]([O-])c1ccc(S(=O)(=O)Nc2ccc(S(=O)(=O)N3CCCC3)cc2)cc1`, the activity change vs negative control was -0.3% (active).
`CCC(=O)N1CCN(c2nc(CC)nc3sc4c(c23)CCCC4)CC1` was tested, and the activity change vs negative control was -20.7% (active).
`CCCCC1(O)CC(C(F)(F)F)=NN1C(=O)COc1ccccc1` (centres undefined) was tested, and the activity change vs negative control was -7.8% (active).
`CNC(=O)CSc1nnc(-c2ccco2)n1-c1ccc(C)cc1` was tested, and the activity change vs negative control was -1.9% (active).
For `CC(OC(=O)c1cc2c(s1)CCCCC2)C(=O)NC(N)=O` (centres undefined), the activity change vs negative control was -1.8% (active).
In the case of `O=C(CSc1nnc(-c2ccncc2)o1)c1cccc([N+](=O)[O-])c1`, the activity change vs negative control is reported as -7.8% (active).
With `CCC(C)N(C(=O)CSc1nnc(NC(C)C)s1)C1CCS(=O)(=O)C1` (centres undefined) the activity change vs negative control was -0.9% (active).
`CCOC(=O)C1=C(N)Oc2cc(O)ccc2C1c1cccnc1` (centres undefined) was tested, and the activity change vs negative control was -1.7% (active).
For `COc1ccc(NC(=S)NC(NC(=O)c2cccc3ccccc23)C(Cl)(Cl)Cl)c([N+](=O)[O-])c1` (centres undefined), the activity change vs negative control was -0.3% (active).
In the case of `CC1=CC(=O)C(C(C)C)=CC1=NC(=O)c1ccc(C)cc1`, the activity change vs negative control is reported as -1% (active).
`COC(=O)Cn1c(=O)c(=O)n(CC(=O)OC)c2ccccc21` was tested, and the activity change vs negative control was -3.8% (active).
With `O=C(Nc1ccc(Cl)c(-c2nc3ccccc3[nH]2)c1)c1cccnc1` the activity change vs negative control was -19.3% (active).
For `S=c1[nH]nc(-c2n[nH]c3c2CCC3)n1/N=C/C=C/c1ccccc1`, the activity change vs negative control was -4.8% (active).
In the case of `Nc1nnc(SCC(=O)OCc2ccc(F)cc2)s1`, the activity change vs negative control is reported as -2.1% (active).
For `NC(=O)c1nsc(C(=O)N(CC(=O)NCc2ccccc2)c2ccc(F)cc2)c1N`, the activity change vs negative control was -0.6% (active).
